# Data from PubChem BioAssay AID1508602 (The Scripps Research Institute Molecular Screening Center, 2020).
# Values joined by “and” are separate entries in the source; they are usually repeats but may differ in a detail not shown here. Equal values may be shown once. Among all 650,000 compounds or so, about 6,800 (1%) were called active. Rule as the data show it: active = activation above about 4.9%; inactive = the rest. Only a selection was taken, and actives are over-represented in it overall. Where a structure was tested more than once in an assay, its records may differ in their call.
# Molecular target: G-protein coupled receptor 151 (Homo sapiens) (UniProt Q8TDV0)
# Sequence (Q8TDV0 whole entry, looked up): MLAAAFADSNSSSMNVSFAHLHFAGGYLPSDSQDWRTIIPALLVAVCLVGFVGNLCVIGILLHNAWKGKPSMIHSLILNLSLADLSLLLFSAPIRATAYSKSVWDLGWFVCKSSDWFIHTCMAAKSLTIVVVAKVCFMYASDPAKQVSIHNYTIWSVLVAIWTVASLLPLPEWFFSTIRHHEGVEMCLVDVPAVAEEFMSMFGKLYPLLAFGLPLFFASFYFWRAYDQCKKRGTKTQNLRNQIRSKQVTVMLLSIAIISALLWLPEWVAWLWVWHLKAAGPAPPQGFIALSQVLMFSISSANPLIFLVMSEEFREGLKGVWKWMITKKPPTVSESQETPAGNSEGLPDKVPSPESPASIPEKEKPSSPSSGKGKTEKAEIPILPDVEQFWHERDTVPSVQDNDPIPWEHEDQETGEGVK
# Test: activators of human GPR151, primary screen, cell-based, PathHunter beta-arrestin, luminescence (AID 1508602);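 also: 0% = median of compound wells and 100% = cells with positive control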
# Conditions: PathHunter beta-arrestin GPR151 cells, at 11.2 µM, stronger effect = higher value
row,Compound,activation
1,COc1cc2nc(-c3ccc(N4CCOCC4)nc3)nc(Nc3ccc(NC(C)=O)cc3)c2cc1OC,0.834% (inactive)
2,CCOc1cc2c(cc1OCC)C(c1ccc3ccccc3c1)NCC2 (stereo unspecified),5.53% (active)
3,CC(=O)N1CCN(Cc2ccc3c(c2)CN(Cc2c[nH]c4ccccc24)CCO3)CC1,2.78% (inactive)
4,O=C1CSC(c2ccccc2Br)N1c1ccc(F)c(Cl)c1 (stereo unspecified),-1.29% (inactive)
5,CC1=C(C(=O)Nc2ccc(Cl)cc2)C(c2ccc([N+](=O)[O-])cc2)n2nnnc2N1 (stereo unspecified),0.405% (inactive)
6,O=C(Nc1cccc(N2CCC(NCC3COc4ccccc4O3)CC2)c1)c1cccnc1 (stereo unspecified),0.419% (inactive)
7,CCN(CC)C(=O)C1CCCN(c2nc(NCc3cccc(C(F)(F)F)c3)c3cc(OC)c(OC)cc3n2)C1 (stereo unspecified),-0.297% (inactive)
8,Cc1ccc2c(c1)N(C(=O)Cn1cc(-c3ccccc3)c(N(C)C)n1)CCO2,-0.0851% (inactive)
9,O=[N+]([O-])c1cccc(COC2=NS(=O)(=O)c3ccccc32)c1,0.739% (inactive)
10,O=C(O)c1cc([N+](=O)[O-])c(NCc2ccccc2)c([N+](=O)[O-])c1,0.643% (inactive)
11,O=C(Cc1cccc2ccccc12)Nc1ncn[nH]1,0.255% (inactive)
12,COc1ccc(-c2cc(-c3cccs3)nc3sc(C(N)=O)c(N)c23)cc1,-1.24% (inactive)
13,CCOC(=O)c1c(NC(=O)C(C)Sc2nnc(CNC(=O)COc3ccccc3)n2-c2cccc(Cl)c2)sc2c1CCC2 (stereo unspecified),-0.72% (inactive)
14,CC(C)(C)c1ccc(OCCCCNCCO)cc1,0.146% (inactive)
15,Cc1cccc(NC(=O)CSc2ncn[nH]2)c1,-0.535% (inactive)
16,O=C1c2ccccc2C(=O)C1(Nc1ccc(-c2ccccc2)cc1)c1ccccc1,0.902% (inactive)
17,COc1ccc(NC(=O)C2CC(=O)N(C3CCCCC3)C2)cc1 (stereo unspecified),0.591% (inactive)
18,CNC(=O)c1c(NC(=O)c2cccc(OC)c2)sc2c1CCC2,-0.776% (inactive)
19,O=C(CCc1nnc(CCCCc2ccccc2)o1)N1CCC(N2CCSCC2)CC1,7% (active)
20,Cc1cccnc1CN1CCN(C(=O)Cn2nnnc2CN(C)C(C)C)CC1,-1.06% (inactive)
21,CC1CCCCN1C(=O)c1cc2c(=O)n(C)c3ccccc3c2s1 (stereo unspecified),5.42% (active)
22,COc1cccc(/C=C(/C#N)C(=O)Nc2ccc(F)cc2)c1O,0.228% (inactive)
23,Cc1ccc(S(=O)(=O)NCc2csc(-c3ccccc3)n2)cc1,4.76% (inactive)

row,Compound,activation
1,Cc1ccc(OCC(=O)Nc2nncs2)cc1,0.547% (inactive)
2,O=C(CCn1cnc2c(cnn2-c2ccc(F)cc2)c1=O)NCCC1=CCCCC1,7.05% (active)
3,COc1ccc(CN(N=Nc2nonc2C)c2nonc2C)cc1,-0.147% (inactive)
4,O=C(C(Cc1ccccc1)N1C(=O)C2C3CCC(C3)C2C1=O)N1CCOCC1 (stereo unspecified),0.906% (inactive)
5,COCCn1c(C)cc(C(=O)CSc2nnc(-c3ccccc3)o2)c1C,9.35% (active)
6,CCOc1ccc(N2C(=O)C3C4C=CC(C5CC45)C3C2=O)cc1 (stereo unspecified),-1.25% (inactive)
7,CCc1cc2c(=O)c(-c3ccc4c(c3)OCCCO4)coc2cc1OC(=O)N1CCOCC1,8.05% (active)
8,CCc1ccc(N2N=C(C)/C(=C\c3ccc(-c4ccc5c(c4)C(=O)NC5=O)o3)C2=O)cc1,6.36% (active)
9,CCNc1nc(NCC)nc(C(=O)O)n1,-0.247% (inactive)
10,COc1ccc(C=O)cc1OCc1ccc(F)cc1,4.92% (active)
11,CC(C)(C)C(=O)Nc1ccnn1C1CCN(Cc2ccccc2C(F)(F)F)CC1,0.711% (inactive)
12,O=C(Cn1nc(-c2ccc3c(c2)OCCO3)ccc1=O)Nc1cccc(C(=O)NC2CC2)c1,0.799% (inactive)
13,CCN(CC)C(=O)Cn1ncc2c3ccccc3n(Cc3ccccc3)c2c1=O,-0.284% (inactive)
14,Cc1c(C)c2ccc(O)c(I)c2oc1=O,0.449% (inactive)
15,COc1ccc(N2C(=O)C3CCCN3C2c2cccc(OC)c2)cc1 (stereo unspecified),6.4% (active)
16,Cc1ccsc1C(=O)OCc1nc2ccccc2s1,-2.54% (inactive)
17,CCOc1ccc(CN2CCN(Cc3ccc(C)o3)C(CCO)C2)cc1CO (stereo unspecified),1.78% (inactive)
18,CO[C@@H]1COC(=O)[C@@H](C)COC(=O)[C@H](C)NC(=O)C/C=C/[C@H]1C,1.97% (inactive) and 5.04% (active)
19,COc1ccc(OC)c(-c2cc(Cl)c3c(c2)CC(CNC(=O)CSC)O3)c1 (stereo unspecified),0.143% (inactive)
20,CCc1ccc2[nH]c3nc(SCC#N)nnc3c2c1,-0.711% (inactive)
21,Cc1cc(Oc2ncnc(N)c2[N+](=O)[O-])cc(C(C)C)c1,1.22% (inactive)
22,COc1ccc(NC(=O)c2nn3c(C(F)(F)F)cc(-c4ccccc4)nc3c2Br)c(OC)c1,2.64% (inactive)
23,O=C1CC(N2CCN(Cc3ccccc3)CC2)C(=O)N1c1ccccc1F (stereo unspecified),-0.408% (inactive)
